tim23-1 inh = growth inhibitors of tim23-1 mutant yeast, primary screen, luminescence, uHTS; inhibition, % at 20 µM; S. cerevisiae tim23-1 growth, BacTiter-Glo luminescence, 24 h; hit rate 1.3% among 330,000;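 active = growth inhibition of the mutant yeast at or above 50%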;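 note: temperature-sensitive mutant grown at 25 °C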
PfHsp90 yeast 2 = growth inhibition of PfHsp90-expressing yeast, primary screen, antimalarial PfHsp90 inhibitor project, S. cerevisiae, BacTiter-Glo luminescence, single point, set 2; hit rate 0.32% among 310,000; inhibition, % at 9.4 µM; BacTiter-Glo ATP, 48 h; yeast lacking PDR1 and PDR3 efflux regulators;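 active = every replicate shows inhibition above about 80%, whatever the replicate mean, limit read from the data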
TIM10 inh = growth inhibitors of isogenic TIM10 control yeast, primary screen, counter-screen for tim10-1 yeast inhibitor project, luminescence, uHTS | inhibition, % at 10 µM | hit rate 1.4% among 330,000 | S. cerevisiae TIM10 strain growth, BacTiter-Glo luminescence, 24 h;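 active = inhibition of 40% or more at the single tested concentration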;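 note: wild-type TIM10 isogenic control strain grown at permissive 25 °C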
tim10-1 inh = growth inhibitors of tim10-1 mutant yeast, primary screen, luminescence, uHTS; inhibition, % at 20 µM; S. cerevisiae tim10-1 ts strain growth, BacTiter-Glo, 24 h; hit rate 2.2% among 330,000;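 active = inhibition of at least 40%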;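 note: mutant grown at 25 °C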
SKKanGAS inh = S. pyogenes SKKanGAS growth inhibitors in kanamycin, primary screen, streptokinase expression inhibitor project, SKKanGAS strain, BacTiter-Glo luminescence; hit rate 1.3% among 300,000; inhibition, % at 7.5 µM; 6 h;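 active = mean replicate score, as percent of positive control median, at least 50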;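 note: strain carries kanamycin resistance gene driven by streptokinase promoter and grows in 40 µg/ml kanamycin; loss of luminescence reflects streptokinase promoter inhibition or plain growth inhibition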
tim10-1 conf = growth inhibitors of tim10-1 mutant yeast, confirmation, single concentration, luminescence, S. cerevisiae. shares compounds with tim10-1 inh. S. cerevisiae tim10-1 ts strain growth, BacTiter-Glo, 24 h. inhibition, % at 20 µM. hit rate 56% among 7,400. AID 463213, 2010;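 active = inhibition of yeast growth at or above a set limit in either of two repeat tests at 20 µM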;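 note: tim10-1 mutant grown at permissive 25 °C to find synthetic lethal compounds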
Each line names hits and unclear results; the compound was inactive in the other large screens (follow-up assays come after a bar, where shown). This is a sample that favours compounds with a hit; in the whole collection about 4.4% have one here.

CN(Cc1ccccc1)Cc1nc2c(c(=O)n(C)c(=O)n2C)n1Cc1ccc(Cl)cc1	tim10-1 inh 40 | tim10-1 conf inactive
Cc1cc(Cl)cc2sc(=S)[nH]c12	none (no result: tim23-1 inh, TIM10 inh, tim10-1 inh, SKKanGAS inh)
CCCCNc1cc(NC(C)=O)cc2cc(OC)c(OC)cc12	tim10-1 inh 44 | tim10-1 conf inactive
CCOC(=O)C1(Cc2ccc(Cl)cc2)CCN(Cc2nccn2CC)CC1	none
COc1ccccc1NC(=O)c1ccc(COc2ccccc2OC)o1	tim10-1 inh 41 | tim10-1 conf inactive
COc1ccccc1C(=O)Nc1nnc(S(=O)(=O)N2CCCCC2)s1	tim10-1 inh 48 | tim10-1 conf inactive
CCOCCCNC(=O)c1c[nH]c2ccc(OCC)cc2c1=O	none
COc1ccc(-c2ccnc3nc(Sc4ncc(C(F)(F)F)cc4Cl)nn23)cc1	tim10-1 inh 50.5 | tim10-1 conf inactive
Cc1ccc(-c2nc3cnccn3c2Nc2c(C)cccc2C)o1	tim10-1 inh 60 | tim10-1 conf 55
O=[N+]([O-])c1ccc2oc(C(O)c3cccc(Cl)c3)cc2c1 (centres undefined)	tim10-1 inh 43.8 | tim10-1 conf 43.0
CCc1nc(N)nc(N)c1-c1ccc(N(C)Cc2ccccc2)c([N+](=O)[O-])c1	none (no result: tim23-1 inh, TIM10 inh, tim10-1 inh, SKKanGAS inh)
O=C(Cn1nc(C(F)(F)F)c2c1CCC2)NCc1ccc(Cl)cc1	tim10-1 inh 41 | tim10-1 conf inactive
COc1cc(Br)cc(/C=C/c2ccc3cccc(O)c3n2)c1O	tim10-1 inh 49.2, SKKanGAS inh 101.5 | tim10-1 conf 37.8
Cc1ccc(Nc2nc(N)nc(CN3CCN(c4ccccc4)CC3)n2)cc1Cl	tim10-1 inh 45, SKKanGAS inh 87 | tim10-1 conf inactive
COc1ccc(O)c(C(=O)C2c3ccccc3C(=O)N2c2ccc(C)cc2)c1 (centres undefined)	none
O=C(O)c1ccc(Oc2nc3ccccc3s2)cc1	none (no result: tim23-1 inh, TIM10 inh, tim10-1 inh, SKKanGAS inh)
O=[N+]([O-])c1cc(/C=N/O)ccc1Oc1cccc(Cl)c1	tim10-1 inh 60.5 | tim10-1 conf 55.0
COc1cccc(Oc2nc(-c3ccncc3)nc3ccccc23)c1	tim10-1 inh 41 (no result: PfHsp90 yeast 2) | tim10-1 conf inactive
O=C(COC(=O)c1ccc(Cl)nc1)NNC(=O)c1ccc(Br)cc1	none (no result: SKKanGAS inh)
CC[C@@H]1CC=C[C@H]2[C@H]1C(=O)N(Cc1ccccc1)[C@H]2c1ccoc1	tim10-1 inh 77.2 (no result: PfHsp90 yeast 2) | tim10-1 conf 73.4
COc1ccc(N(C(=O)CCl)C(C(=O)NC2CCCCC2)c2cccnc2)cc1 (centres undefined)	tim10-1 inh 41.1 | tim10-1 conf 32.1
Cc1cccc(/C=C2\CS/C(=C\c3cccc(C)c3)C2=O)c1	tim10-1 inh 44 | tim10-1 conf 36
CCCN(CC(=O)Nc1cc(Cl)ccc1Cl)C(=O)CN1C(=O)C2CCCCC2C1=O (centres undefined)	none
CCOc1ccc(C=NN2CCCCCC2)cc1OCC	none (no result: tim23-1 inh, TIM10 inh, tim10-1 inh, SKKanGAS inh)
Cc1cc(C(=O)OCC(=O)Nc2ccccc2Br)c(C)o1	none (no result: PfHsp90 yeast 2, SKKanGAS inh)
CC1(NC(=O)Cc2c(F)cccc2Cl)CCS(=O)(=O)C1 (centres undefined)	none (no result: SKKanGAS inh)
COc1ccc(NC(=O)CSc2nnnn2C)cc1S(=O)(=O)N1CCCCC1	none (no result: SKKanGAS inh)
N#Cc1ccccc1OCCOCCNC1CCCC1	none
C=CCn1c(Cc2ccccc2)n[nH]c1=S	none
CCc1ccc([C@@H]2CC=C(C(=O)O)[C@H](c3ccccc3F)N2S(=O)(=O)c2ccc(C)cc2)cc1	tim10-1 inh 41 (no result: SKKanGAS inh) | tim10-1 conf inactive
CCOc1c(Cl)cc(/C=C/C(=O)N(CC)CC(=O)NCc2cccs2)cc1OC	none
O=C(c1cc2ccccc2o1)N1CCN(S(=O)(=O)c2ccccc2)CC1	tim10-1 inh 43 (no result: SKKanGAS inh) | tim10-1 conf inactive
O=S(=O)(c1ccc(=S)[nH]c1)N1CCCC1	none (no result: SKKanGAS inh)
COc1ccc(C(=O)N2CCN(CC(=O)N3CCOCC3)CC2)cc1	none
O=C(Nc1ccc(C(=O)N2CCOCC2)cc1)Nc1cccc2ccccc12	none
CCN(CC)CCNC(=O)c1cn(CC)c2cc(N3CCN(C)CC3)c(F)cc2c1=O	none
Cc1nn(C(=O)c2ccc3c(c2)OCO3)c(N)c1-c1ccccc1	tim10-1 inh 40.7 | tim10-1 conf inactive
CCOC(=O)Nc1ccc(C(=O)NCC2CCCO2)cc1 (centres undefined)	tim10-1 inh 43.0 | tim10-1 conf inactive
COc1ccc(Br)cc1/C=N/NC(=O)c1ccco1	none
CCOC(=O)c1ccc(N=c2ssnc2Cl)cc1	tim10-1 inh 41 | tim10-1 conf 40
COc1ccc(/C=C/C(=O)NC(=S)Nc2ccccc2)cc1OC	none
O=c1cc(-c2ccccc2)[nH]n1-c1ccc([N+](=O)[O-])cc1	tim10-1 inh 42.6, SKKanGAS inh 51.3 | tim10-1 conf inactive
COc1ccc2c(c1)CC/C(=C/c1cc(OC)c(OC)c(OC)c1)C2=O	none
COc1ccc(OC)c(NC(=O)Cc2coc3ccc4ccccc4c23)c1	tim10-1 inh 41.8 | tim10-1 conf inactive
Cc1ccccc1OCC(=O)NCC(=O)N/N=C/c1ccc(Br)o1	none
CC[C@]1(C(=O)OC)[C@H]2C(=O)N(C)C(=O)[C@H]2[C@H]2CN=C(SCc3ccc(OC)cc3)N21	none (no result: SKKanGAS inh)
Cc1cccc(N2C(=O)C(O)=C(C(=O)c3cccs3)C2c2ccccc2)n1 (centres undefined)	none
CC(C)n1nc(C(=O)Nc2cccc(S(=O)(=O)N3CCOCC3)c2)c2ccccc2c1=O	none (no result: SKKanGAS inh)
CC1CCCC(C)N1C(=O)COC(=O)CCC(=O)c1ccc(F)cc1 (centres undefined)	none (no result: SKKanGAS inh)
CSc1ccc2nnc(-c3cccc(F)c3)n2n1	tim10-1 inh 48 | tim10-1 conf 41
COc1cc(NC(=O)CSc2nnnn2C2CCCC2)cc(OC)c1	tim10-1 inh 97.2 | tim10-1 conf inactive
COc1ccc(-c2cc(C(=O)N3CCCCCC3)c3ccccc3n2)cc1	tim10-1 inh 52 (no result: SKKanGAS inh) | tim10-1 conf inactive
Cc1ccc(C(=O)CN2CCN(c3ccccn3)CC2)c(C)c1	none
Cc1ccc(NC(=O)COC(=O)c2ccc(CN3CCCC3=O)cc2)c(Cl)c1	none (no result: SKKanGAS inh)
Cc1ccccc1CN(CC(=O)Nc1cccc([N+](=O)[O-])c1)S(=O)(=O)c1ccc(Cl)cc1	tim10-1 inh 44.5 | tim10-1 conf inactive
O=C(NCCCc1ccccc1)c1cc([N+](=O)[O-])ccc1Cl	tim10-1 inh 40.6 | tim10-1 conf inactive
CCC1(c2ccccc2)NC(=O)N(CC(=O)Nc2ccc(OC)nc2)C1=O (centres undefined)	none
CCCC(=O)N(CCN1CCOCC1)c1nc2c(F)cc(F)cc2s1	none
CO/N=C/c1ccc(Oc2ccc(C)cc2)c([N+](=O)[O-])c1	none

Screening data as filed in PubChem.
